{"source": "PubChem BioAssay (Tox21)", "note": "Records with an inconclusive call do not appear. A number with no mark means an inactive call. The call rests on the fitted dose curve; in most records, active means well fitted activation curve with a large enough effect in the repeat runs; inconclusive means weak or mixed curves; inactive means no such curve, though single readings can be large or run the other way. On the % scale 0 is the no-effect control and ±100 the full control effect.", "data": [{"molecular_target": "Nuclear receptor subfamily 1 group I member 2 (Rattus norvegicus) (UniProt Q9R1A7)", "sequence (Q9R1A7 whole entry, looked up)": "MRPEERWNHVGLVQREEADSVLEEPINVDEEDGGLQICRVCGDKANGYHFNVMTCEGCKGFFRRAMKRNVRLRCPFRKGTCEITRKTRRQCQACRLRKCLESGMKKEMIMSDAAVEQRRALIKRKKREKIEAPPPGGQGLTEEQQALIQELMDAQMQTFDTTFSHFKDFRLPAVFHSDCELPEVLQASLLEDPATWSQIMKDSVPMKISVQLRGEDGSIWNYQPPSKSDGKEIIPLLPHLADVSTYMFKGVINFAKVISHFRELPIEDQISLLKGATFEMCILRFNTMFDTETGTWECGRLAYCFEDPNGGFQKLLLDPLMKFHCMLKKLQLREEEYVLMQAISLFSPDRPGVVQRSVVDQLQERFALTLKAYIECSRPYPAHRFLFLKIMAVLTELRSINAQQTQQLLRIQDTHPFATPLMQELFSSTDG", "test": "Rat pregnane X receptor (rPXR) activation by small molecules, qHTS assay (AID 1346983); further: nearly all actives have a fitted effect of over 20% in size", "settings": "rPXR luciferase reporter cells, One-Glo luminescence, 24 h; max activation: stronger effect = higher value", "summary_of_the_method": "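Luminescent readout (One-Glo luciferase, 30 min room temperature) followed 24 hr compound treatment at 37 C of rPXR cells plated 2,000 per well and preincubated 5hr; qHTS format with compounds delivered in DMSO.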", "units": {"max activation": "%"}, "values": [{"smiles": "CCC(=O)Nc1ccc(O)cc1", "max activation": -1.74}, {"smiles": "CC(=O)Oc1cc(C(C)C)c(OCCN(C)C)cc1C", "max activation": -1.16}, {"smiles": "O=c1[nH]cnc2c1ncn2[C@@H]1O[C@H](CO)[C@@H](O)[C@H]1O", "max activation": -2.07}, {"smiles": "N#Cc1ccc(C(c2ccc(C#N)cc2)n2cncn2)cc1", "max activation": 0.445}, {"smiles": "Cc1c(-c2ccccc2)oc2c(C(=O)OCCN3CCCCC3)cccc2c1=O", "max activation": -3.87}, {"smiles": "OCc1ccccc1O", "max activation": 11.7}, {"smiles": "C[C@@H]1CN(c2c(F)c(F)c3c(=O)c(C(=O)O)cn(C4CC4)c3c2F)C[C@H](C)N1", "max activation": -2.98}, {"smiles": "CC(=O)N(CC(O)CN(C(C)=O)c1c(I)c(C(=O)NCC(O)CO)c(I)c(C(=O)NCC(O)CO)c1I)c1c(I)c(C(=O)NCC(O)CO)c(I)c(C(=O)NCC(O)CO)c1I", "note": "(stereo unspecified)", "max activation": -0.58}, {"smiles": "CC(C)O", "max activation": -2.1}, {"smiles": "CN1CCN(c2c(F)cc3c(=O)c(C(=O)O)cn(CCF)c3c2F)CC1", "max activation": -0.524}, {"smiles": "CN1CCN(c2c(F)cc3c(=O)c(C(=O)O)cn4c3c2SCC4)CC1", "max activation": -4.92}, {"smiles": "O=c1[nH]c(=O)n([C@H]2C[C@H](O)[C@@H](CO)O2)cc1C(F)(F)F", "max activation": 3.55}, {"smiles": "Cc1nnc(SCC2=C(C(=O)O)N3C(=O)[C@@H](NC(=O)Cn4cnnn4)[C@H]3SC2)s1", "max activation": -4.1}, {"smiles": "Oc1ccccc1C=NCc1ccccc1", "max activation": -0.218}, {"smiles": "NC/C=C/C(=O)O", "max activation": -4.44}, {"smiles": "COc1ccccc1N1CCN(CCCNc2cc(=O)n(C)c(=O)n2C)CC1", "max activation": -1.3}]}]}
